High-throughput results: PubChem BioAssay, The Scripps Research Institute Molecular Screening Center
TTR transcr act – activators of transthyretin transcription | SH-SY5Y TTR promoter Gaussia luciferase, luminescence; 100% = recombinant luciferase protein wells | activation, % at 16.7 µM | 1.3% of 92,000 active | AID 1117267;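 active = activation above the mean of all tested compounds plus 3 SD, cut at about 9.5% in these data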;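 note: cells exposed to compounds for one day before reading; 0% = median of all test compound wells on the plate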
HuH7 TTR inh – decreases TTR transcription in HuH7 cells in activator counter-screen; AID 1117279; shares compounds with TTR transcr act; 4% of 1,100 active; HuH7 TTR promoter-Gaussia luciferase reporter, luminescence; inhibition, % at 16.7 µM;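 active = average inhibition above the solvent-only control wells' mean plus 3 SD, cut at about 15% in these data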;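 note: 0% = cells with DMSO only and 100% = cells with inhibitor control FD; inhibitors lower well luminescence so higher value means more inhibition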
TTR up confirm – human TTR transcription activation, confirmation | shares compounds with TTR transcr act | SHSY5Y TTR promoter Gaussia luciferase, luminescence; 100% = purified Lucia enzyme wells, no cells | activation, % at 16.7 µM | 1,100 tested, under 10 active | AID 1117280;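 active = mean activation above a set limit taken from the earlier primary screen, cut at about 11% in these data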;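 note: 0% = DMSO-treated cells and 100% = recombinant Lucia luciferase without cells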
* = called active by the depositor. Shown is part of a subset that was picked to be rich in hits.

Results for COc1ccc(-c2nnc(SCC(=O)NCc3cccs3)n2C(C)C)cc1 ?
TTR transcr act: 11*; HuH7 TTR inh: -10; TTR up confirm: 2

Results for CCOC(=O)[C@@]12CCC3=C1N(CCC3)C(=O)[C@H](CC(=O)NCc1ccc(OC)c(OC)c1)C2 ?
TTR transcr act: -1

What do the screens show for `Cn1nccc1C(=O)N/N=C/c1cccnc1`?
TTR transcr act: -2

Results for O=C(N=C1SC2CS(=O)(=O)CC2N1Cc1ccccc1)C1CC1 (configuration not stated) ?
TTR transcr act: 0

How did COC(=O)Cn1ncn2c(cc3oc(C)cc32)c1=O do in these assays?
TTR transcr act: 25*; HuH7 TTR inh: -15; TTR up confirm: 0

What do the screens show for `C=CCN1C(=O)[C@H](CC(=O)NCC2CCCCC2)[C@@]2(C(=O)OCC)CCCC=C12`?
TTR transcr act: 0

How did COc1ccc(-c2ccc(C(=O)NCc3ccc(N4CCN(C)CC4)cc3)c3occc23)c(C)c1 do in these assays?
TTR transcr act: -2

Results for CN(C)C=Nc1nonc1-c1ccccc1 ?
TTR transcr act: 11*; HuH7 TTR inh: -8; TTR up confirm: 0

How did COC(=O)[C@]12C[C@H](CC(=O)N3CCN(C(=O)C4CC4)CC3)C(=O)N(Cc3cccc4ccccc34)C1=C[C@H](COCc1ccccc1)O[C@@H]2C do in these assays?
TTR transcr act: -2

How did Cc1ccc(S(=O)(=O)N2c3ccc(F)cc3C[C@H]2CSc2ccccc2)cc1 do in these assays?
TTR transcr act: 0

What do the screens show for `COc1ccc(OC)c(NC(=O)C(=O)NNC(=O)COc2ccc(Br)cc2C)c1`?
TTR transcr act: 43*; HuH7 TTR inh: -9; TTR up confirm: 0

Results for COc1ccc2[nH]c(C)c(C(=O)CN3CCOCC3)c2c1 ?
TTR transcr act: 16*; HuH7 TTR inh: -10; TTR up confirm: 0

How did COC(=O)C1CN(Cc2ccccc2)CCS(=O)(=O)N1Cc1cn(Cc2ccccc2Br)nn1 (configuration not stated) do in these assays?
TTR transcr act: -1

How did Cc1ccc2c(c1)C(c1ccccc1)CC(=O)O2 (configuration not stated) do in these assays?
TTR transcr act: 2

How did Cc1ccccc1CN1CCCCC(NC(=O)c2ccc(N(C)C)cc2)C1=O (configuration not stated) do in these assays?
TTR transcr act: 13*; HuH7 TTR inh: 11; TTR up confirm: -1

How did Fc1ccc(CC2CCN(c3ncnc4sccc34)CC2)cc1 do in these assays?
TTR transcr act: -1

How did O=C1CCCN1CCCNc1nc(NCc2ccccc2)nc2ccsc12 do in these assays?
TTR transcr act: -3

Results for OCCNc1nc2ccccc2nc1NCCO ?
TTR transcr act: 1

How did O=C(COC(=O)c1ccc(Cl)nc1)Nc1cc(S(=O)(=O)N2CCCCC2)ccc1Cl do in these assays?
TTR transcr act: -1

Results for COC(=O)[C@]12C[C@H](CC(=O)NCc3cccc4ccccc34)C(=O)N(Cc3ccco3)C1=C[C@H](COCc1ccccc1)O[C@@H]2C ?
TTR transcr act: 0

How did N#Cc1ccc(-c2cccnc2)nc1SCC(N)=O do in these assays?
TTR transcr act: 1

How did O=C(N/N=C/c1cccnc1)c1ccc2c(c1)OCCO2 do in these assays?
TTR transcr act: 18*; HuH7 TTR inh: 2; TTR up confirm: 0

How did CSc1ccccc1NC(=O)COC(=O)CCC(=O)c1ccc(F)cc1 do in these assays?
TTR transcr act: -1

How did O=C(NCc1ccccc1OC(F)(F)F)C1CCC(=O)N(CCCN2CCOCC2)C1 (configuration not stated) do in these assays?
TTR transcr act: 9

How did CCCC(C)C(=O)NC1CCCCN(Cc2ccc(C)cc2)C1=O (configuration not stated) do in these assays?
TTR transcr act: -2

Results for Cc1cccc(NS(=O)(=O)c2ccc3c(c2)CCC(=O)N3)c1 ?
TTR transcr act: 2

What do the screens show for `O=C(NCc1ccccc1)c1cc2ccccc2oc1=O`?
TTR transcr act: 0

How did Cc1cccc(C(=O)c2ccccc2C(=O)O)c1 do in these assays?
TTR transcr act: 11*; HuH7 TTR inh: -7; TTR up confirm: 1

What do the screens show for `CCn1cc(CNC(=O)CC2C(=O)NCCN2CC(c2ccccc2)c2ccccc2)cn1` (configuration not stated)?
TTR transcr act: 2

What do the screens show for `COc1ccc(CN2CCC[C@]3(N[C@H](c4ccc(OC)cc4)[C@@H]4C(=O)N(C)C(=O)[C@@H]43)C2=O)cc1`?
TTR transcr act: 0

Results for O=C(COc1ccccc1)N=C1SC2CS(=O)(=O)CC2N1c1ccccc1 (configuration not stated) ?
TTR transcr act: -1

What do the screens show for `Cc1ccc(NC(=O)C2CCCO2)c(Br)c1` (configuration not stated)?
TTR transcr act: 1

Results for Clc1ccccc1Cn1ccc2ccc(-c3ccc4ccn(Cc5ccccc5Cl)c4c3)cc21 ?
TTR transcr act: 0
